Source: PubChem
CYP2C9 activ: increases human cytochrome P450 2C9 activity; activation factor at 5 µM; actives 1.4% (n = 96,000); recombinant CYP2C9, luciferin-H conversion, luminescence; hits give high values; factor 1 = untreated enzyme, 0 = blocked; P11712; AID 1024;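 active = activation factor of 2 or more for CYP2C9 at a 5 µM dose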;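 note: 0 = sulfaphenazole-blocked wells and 1 = vehicle-only wells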
Target sequence (P11712 whole entry, looked up): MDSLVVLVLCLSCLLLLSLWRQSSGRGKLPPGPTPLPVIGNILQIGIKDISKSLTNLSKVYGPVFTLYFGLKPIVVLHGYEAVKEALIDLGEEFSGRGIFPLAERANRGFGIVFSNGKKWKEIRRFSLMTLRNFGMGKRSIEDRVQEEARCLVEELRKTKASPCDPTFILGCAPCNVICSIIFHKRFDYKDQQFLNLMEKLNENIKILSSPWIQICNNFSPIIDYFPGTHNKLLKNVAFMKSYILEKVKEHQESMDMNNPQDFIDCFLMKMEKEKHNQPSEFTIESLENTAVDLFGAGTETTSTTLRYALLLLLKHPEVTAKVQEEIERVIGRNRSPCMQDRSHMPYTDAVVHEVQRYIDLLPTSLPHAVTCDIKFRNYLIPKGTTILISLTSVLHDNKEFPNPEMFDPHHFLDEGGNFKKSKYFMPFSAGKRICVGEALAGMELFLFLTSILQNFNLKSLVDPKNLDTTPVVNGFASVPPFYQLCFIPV
CYP2C19 act: activators of human cytochrome P450 2C19 | 96,000 tested, under 10 active | recombinant CYP2C19, luciferin-H EGE luminescence; hits give high values; 0 = fully inhibited enzyme, 1 = untreated enzyme | P33261 | activation factor at 5 µM;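 active = activation factor of at least 2 at 5 µM in the primary screen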;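 note: 0 = wells with 2.5 mM tranylcypromine and 1 = vehicle-only wells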
CYP2C19 inhib: inhibitors of human CYP2C19; CYP2C19 Supersomes, luciferin-H EGE luminescence, 30 min; AID 778; P33261; actives 21% (n = 96,000); inhibition, % at 5 µM;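 active = CYP2C19 inhibition above a set limit at 5 µM in the primary screen, cut at about 50% in these data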;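 note: plate controls were negative control wells for no effect and 2.5 mM tranylcypromine positive control for full effect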
CYP2C9 inh: inhibitors of human CYP2C9; P11712; CYP2C9 Supersomes, luciferin-H conversion, luminescence; inhibition, % at 5 µM; actives 20% (n = 96,000); AID 777;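 active = blocking of liver enzyme CYP2C9 beyond about 50% at 5 µM, limit read from the data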
Measles CPE: protection of cells from measles virus. Measles virus-infected cells, CPE protection, absorbance. protection (pct of control), % at 4 µM. actives 1.5% (n = 140,000). AID 841; in the data active = protection mostly above about 24%, no sharp cut-off; inactive = mostly below about 26%
Numbers without * were called inactive; x = no result shown. A selection: hits, their analogues and other compounds. The true share with any hit is near 22%.

SMILES	CYP2C9 activ	CYP2C19 act	CYP2C19 inhib	CYP2C9 inh	Measles CPE
CCCC(C)NC(=O)c1ccc2[nH]c3c(c2c1)CC(C)CC3 (centres undefined)	0.5	1	1	51*	14
OCCNc1nc(C2CC2)nc2c1nnn2Cc1ccccc1Cl	0.4	0.2	82*	60*	8
COc1ccc(S(=O)(=O)NCc2ccccn2)cc1Cl	3.2*	0.1	92*	-218	13
Cc1ccc(-c2nc3ccccc3c(=O)n2CCCN2CCOCC2)cc1	1	1.1	-11	-3	16
Cc1cc(Cl)ccc1OCC(=O)OC(C)C(=O)N(C)C (centres undefined)	0.8	0.3	69*	24	0
O=C(CS(=O)CC(=O)N(c1cccc(F)c1)C(C(=O)NC1CCCCC1)c1ccco1)Nc1ccc(F)cc1 (centres undefined)	x	x	x	x	5
CCCCNC(=O)c1ccccc1NC(=O)CCSc1ccccc1	0.2	0.1	93*	81*	9
CCC(C)C(NC(=O)C1CCC(C)CC1)C(=O)NCc1cccnc1 (centres undefined)	x	x	x	x	8
Cc1cc(N2CCC(C(=O)Nc3ccc(F)cc3)CC2)nc(-c2ccccc2)n1	0.4	0.2	82*	62*	6
O=C(NCc1ccccc1Cl)c1ccccc1Oc1ccccc1	x	x	x	x	24
COc1cccc(CNC(=O)c2ccccc2N)c1	0.9	0.2	78*	9	20
CN1CCN(C(=O)c2cc3ccccc3oc2=O)CC1	1	0.9	7	-2	8
CCOC(=O)c1cccc(NC(=O)C(NS(=O)(=O)c2ccc3c(c2)CCN3C(C)=O)C(C)C)c1 (centres undefined)	0.3	0.8	19	68*	23
CC1=C(C(=O)OCC2CCCO2)C(c2ccccc2)NC(=O)N1 (centres undefined)	0.8	0.4	62*	18	13
COc1ccc(NC(C)=O)cc1NC(=O)CN1CCN(C(=O)c2ccco2)CC1	1	1	-2	3	11
COC(=O)N1CCN(c2ccc(Cl)c(Cl)c2)CC1	0.7	0.3	66*	28	8
CC(=O)Nc1sc(N/N=C\c2ccco2)nc1-c1cccs1	x	x	x	x	5
O=C(CSc1nnc(-c2cccnc2)s1)Nc1ccc(C(=O)O)cc1	x	x	x	x	11
N#CCCn1c(SCC(=O)NCc2ccco2)nc2ccccc21	1.3	0.6	42	-32	5
COc1cccc(C(c2c(NC(=O)c3ccccc3)sc(C)c2C)N2CCN(C)CC2)c1 (centres undefined)	x	x	x	x	9
Cc1ccc2cc(CCNC(=O)c3ccc(Br)o3)c(=O)[nH]c2c1	0.6	0.5	54*	37	10
Clc1cccc(CSC2=NCCCN2)c1	x	x	x	x	6
CC(OC(=O)CCc1nc2ccccc2[nH]c1=O)C(=O)c1ccccc1 (centres undefined)	0.3	0	96*	67*	5
O=C(CCCN1C(=O)c2ccccc2C1=O)Nc1c2c(nc3c1CCC3)CCC2	0.4	1	-4	63*	25
COc1ccc(Nc2nc(CC(C)=O)ns2)cc1	x	x	x	x	9
SMILES	CYP2C9 activ	CYP2C19 act	CYP2C19 inhib	CYP2C9 inh	Measles CPE
O=C(CC(C(=O)N1CCc2ccccc21)n1ccnc1)N1CCc2ccccc2C1 (centres undefined)	0.5	0.3	73*	50	11
Cc1cc(N/C=C\c2nnnn2-c2ccccc2)no1	x	x	x	x	7
O=C(COC(=O)C1COc2ccccc2O1)Nc1ccc2c(c1)CCC2 (centres undefined)	0.8	0.7	27	18	6
COc1c(C)cccc1C(=O)Nc1ccc(N2CCOCC2)c(Cl)c1	1.7	0.9	11	-71	15
c1cnn(-c2nc(N3CCOCC3)nc(N3CCOCC3)n2)c1	0.5	1.1	-12	53*	24
O=C(Nc1ccc(N2CCCCC2)c(Cl)c1)c1cccnc1	0.7	1	-1	28	61*
CC(C)Oc1ccc(Cn2c(=O)sc3ccccc32)cc1	x	x	x	x	12
COc1cc(C(C[N+](=O)[O-])c2c(-c3ccccc3)cc3ccccn23)cc(OC)c1OC (centres undefined)	0.4	0.6	45	59*	21
COc1ccc(NC(=O)CCN2C(=O)C3C4CCC(C4)C3C2=O)cc1 (centres undefined)	x	x	x	x	8
COc1ccccc1N1C(=O)CC1(C#N)c1ccc(OCc2ccccc2)cc1 (centres undefined)	x	x	x	x	14
COC(=O)C1=CN(Cc2cccs2)C=C(C(=O)OC)C1c1cccc(OC)c1OC	0.9	1	-2	11	3
CCN(CC)CCNC(=O)c1ccc2c(=O)n(CCc3ccccc3)c(=O)[nH]c2c1	1	0.8	18	-1	4
CCOC(=O)CC1=C(C#N)C(c2cccnc2)C(C(=O)OCC)=C(N)O1 (centres undefined)	0.2	0.3	73*	75*	15
Cc1ccc(NC(=O)c2ccccc2N(C)S(=O)(=O)c2ccccc2)c(C)c1	x	x	x	x	7
CCN1C/C(=C/c2cccc([N+](=O)[O-])c2)C(=O)/C(=C/c2cccc([N+](=O)[O-])c2)C1	x	x	x	x	0
O=C(CN(Cc1ccccc1)S(=O)(=O)c1ccccc1)N/N=C/c1ccc2c(c1)OCO2	0.3	0.5	53*	74*	17
COc1ccc(OCC(=O)Nc2ccc(NC(=O)c3ccco3)cc2)cc1	0.6	0.6	38	38	20
CCn1cc(Br)c(C(=O)Nc2ccc(C(=O)OC(C)C)cc2)n1	0.9	0.3	75*	14	4
CCOc1ccc(NS(=O)(=O)c2ccc(OCC)c3ncccc23)cc1	0.3	0.8	25	68*	4
Cc1ccc(NCC(=O)N/N=C/c2ccc(OC(=O)c3ccco3)cc2)cc1	1	1	0	-2	7
COc1ccnc(CSC(N)=Nc2cccc(C(F)(F)F)c2)c1	x	x	x	x	18
NC(=O)c1c(-c2ccc(Cl)cc2Cl)csc1NC(=O)Cc1ccccc1	x	x	x	x	19
O=C(OCC(=O)N(C1CCCCC1)C1CCCCC1)c1ccncc1	0.3	0	99*	65*	9
O=C(Nc1ccc(OC(F)(F)C(F)F)c(NC(=O)c2cccc(F)c2)c1)c1cccc(F)c1	x	x	x	x	5
CC(C)C1N=C(c2ccc3c(c2)OCO3)CC(c2ccccc2O)N1 (centres undefined)	0.4	0.5	54*	61*	15
Cc1cc(C)cc(N2C(=O)CC(N(C(=O)c3ccco3)c3cc(C)cc(C)c3)C2=O)c1 (centres undefined)	0.4	0.6	44	62*	19
O=C(O)CC1CCCC(c2ccccc2)C1=O (centres undefined)	x	x	x	x	14
O=C(Nc1cccc(C(F)(F)F)c1)C1CCCCC1	0.3	0.1	87*	69*	12
Cc1ccccc1-n1c(SCc2c(C)noc2C)nnc1-c1cccnc1	0.6	0.9	11	42	21
